Assay [1] is described as follows: qHTS assay to identify small molecule antagonists of the thyroid receptor (TR) signaling pathway - cell viability counter screen (AID 743064). Further: nearly all actives have a fitted effect of over 50% in size. Further: potency means the concentration at half of the fitted maximal effect. The essentials: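 Same-well viability check: GH3.TRE-Luc cells stimulated with 1 nM T3 alongside test compound for 23.5 h, followed by CellTiter-Fluor fluorescence.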
A general note: Quantitative high-throughput screening tests each substance at several concentrations.

The subject of assay [2] is thyroid hormone receptor (rat, GH3 cells). Put plainly: qHTS assay to identify small molecule agonists of the thyroid receptor (TR) signaling pathway (AID 743066; calls by dose curve).
Assay [3] can be described thus: qHTS assay to identify small molecule antagonists of the estrogen receptor alpha (ER-alpha) signaling pathway - cell viability counter screen (AID 743074; calls by dose curve;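 further: HEK293 cells carrying ER-alpha-UAS-bla reporter stimulated with 17beta-estradiol; nearly all actives have a fitted effect of over 45% in size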).
For assay [4], the target named is Estrogen receptor (Homo sapiens) (UniProt P03372). Put plainly: qHTS assay to identify small molecule agonists of the estrogen receptor alpha (ER-alpha) signaling pathway (AID 743075; calls by dose curve;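 further: HEK293 GripTite cells with ER-alpha and UAS-driven beta-lactamase reporter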; further: potency means the concentration at half of the fitted maximal effect).
Assay [5] is described as follows: qHTS assay to identify small molecule antagonists of the estrogen receptor alpha (ER-alpha) signaling pathway using the BG1 cell line (AID 743080; calls by dose curve;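 further: BG1 cells stimulated with 17beta-estradiol alongside compound; nearly all actives have a fitted effect of over 25% in size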; further: potency means the concentration at half of the fitted maximal effect). The essentials:
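Readout is ONE-Glo luminescence, taken 30 min at room temperature after reagent addition, preceded by a CellTiter-Fluor viability read; BG1-Luc-4E2 cells had received compound and 17beta-estradiol for 21.5 h at 37 C.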

In the next assay the target is Aromatase (Homo sapiens) (UniProt P11511). Put plainly: qHTS assay to identify aromatase inhibitors (AID 743083). Further: nearly all actives have a fitted effect of over 55% in size. Further: potency means the concentration at half of the fitted maximal effect.
A short description of assay [6]: qHTS assay to identify small molecule antagonists of the thyroid receptor (TR) signaling pathway (AID 743065). Further: nearly all actives have a fitted effect of over 55% in size. Further: potency means the concentration at half of the fitted maximal effect. The essentials:
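GH3.TRE-Luc rat pituitary cells (two TREs driving luciferase) were dosed with compound, then stimulated with 1 nM T3 (final) for 23.5 h at 37 C. ONE-Glo luminescence was the read-out, with CellTiter-Fluor fluorescence as the cytotoxicity counter-screen.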

The nature of assay [7]: qHTS assay to identify small molecule antagonists of the estrogen receptor alpha (ER-alpha) signaling pathway using the BG1 cell line - cell viability counter screen (AID 743081).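 Further: compound given together with 17beta-estradiol as the ER stimulus; nearly all actives have a fitted effect of over 45% in size.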
Assay [8] deals with Estrogen receptor (Homo sapiens) (UniProt P03372). Put plainly: qHTS assay to identify small molecule antagonists of the estrogen receptor alpha (ER-alpha) signaling pathway (AID 743069; active means well fitted curve in the direction sought with a large enough effect in the signal ratio in the repeat runs, not every such curve was filed as active; inconclusive means weak or mixed curves, or effect the other way; inactive means no such curve, though single readings can be large or run the other way; the % refers to the signal ratio; further: potency means the concentration at half of the fitted maximal effect). The essentials: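 Beta-lactamase FRET fluorescence is read after 2 hr at room temperature with LiveBLAzer B/G substrate. Before that, ER-alpha-bla HEK293 cells sit 4 hr after plating, then receive compound plus 17beta-estradiol and incubate 18 hr at 37C.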

Assay [9] shares this target. Put plainly: qHTS assay to identify small molecule agonists of the estrogen receptor alpha (ER-alpha) signaling pathway using the BG1 cell line (AID 743079). Further: nearly all actives have a fitted effect of over 20% in size. Further: potency means the concentration at half of the fitted maximal effect. The conditions noted are these: BG1Luc4E2 cells, ERE-luciferase agonist, 22 h.

Several values for one entry are separate records, joined by “and”; a condition that tells them apart may be missing. Equal values may be shown once. The source holds several records for some structures; these can differ, active in one and inactive in another. Activity calls are given as the source filed them. Unless noted, the call rests on the fitted dose curve; in most records, active means well fitted curve in the direction sought with a large enough effect in the repeat runs; inconclusive means weak or mixed curves; inactive means no such curve, though single readings can be large; an effect the other way counts as inactive or inconclusive.

Drawing on PubChem BioAssay (Tox21), this text covers Potency, outcome and activation for 26 compounds.
On the % scale 0 is the no-effect control and ±100 the full control effect.

Estrogen receptor (Homo sapiens), sequence (P03372 whole entry, looked up): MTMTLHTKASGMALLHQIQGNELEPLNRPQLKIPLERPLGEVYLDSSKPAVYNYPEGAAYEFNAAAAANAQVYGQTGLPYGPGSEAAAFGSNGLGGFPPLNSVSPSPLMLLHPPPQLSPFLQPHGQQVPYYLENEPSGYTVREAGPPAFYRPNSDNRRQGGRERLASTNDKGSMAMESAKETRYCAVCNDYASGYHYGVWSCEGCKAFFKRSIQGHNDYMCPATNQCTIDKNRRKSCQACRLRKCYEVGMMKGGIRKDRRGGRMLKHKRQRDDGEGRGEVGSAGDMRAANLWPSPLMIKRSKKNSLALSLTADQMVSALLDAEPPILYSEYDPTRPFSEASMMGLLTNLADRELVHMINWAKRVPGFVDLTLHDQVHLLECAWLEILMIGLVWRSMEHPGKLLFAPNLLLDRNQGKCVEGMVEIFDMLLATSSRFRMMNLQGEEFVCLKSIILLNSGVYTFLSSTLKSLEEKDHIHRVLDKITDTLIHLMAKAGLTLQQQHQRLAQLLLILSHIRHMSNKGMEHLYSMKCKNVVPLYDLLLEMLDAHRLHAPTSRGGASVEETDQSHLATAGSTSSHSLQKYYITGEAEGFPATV
Aromatase (Homo sapiens), sequence (P11511 whole entry, looked up): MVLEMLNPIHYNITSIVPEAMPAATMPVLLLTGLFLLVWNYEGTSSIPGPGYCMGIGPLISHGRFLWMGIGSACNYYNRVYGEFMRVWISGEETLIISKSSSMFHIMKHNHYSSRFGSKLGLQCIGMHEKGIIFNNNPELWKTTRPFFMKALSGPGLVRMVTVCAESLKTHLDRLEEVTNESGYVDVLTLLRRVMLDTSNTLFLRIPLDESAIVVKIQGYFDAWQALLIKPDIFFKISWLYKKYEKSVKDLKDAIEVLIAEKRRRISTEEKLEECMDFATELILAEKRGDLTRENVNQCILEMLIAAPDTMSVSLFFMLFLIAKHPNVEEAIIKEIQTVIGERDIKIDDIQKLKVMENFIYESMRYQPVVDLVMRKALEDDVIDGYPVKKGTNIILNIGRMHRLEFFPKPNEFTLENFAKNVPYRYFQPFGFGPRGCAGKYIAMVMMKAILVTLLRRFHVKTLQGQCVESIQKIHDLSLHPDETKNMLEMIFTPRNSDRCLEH

As for `CCc1cc2c(s1)-n1c(C)nnc1CN=C2c1ccccc1Cl`, the Potency entry (in assay [1]; in assay [2]; in assay [4]; with Aromatase (Homo sapiens)) was “inactive” each time. The compound was classed as inactive in assay [3]. For the same compound, the Potency in [5] was 11.9 µM (active).

On to `CN1CCC(O)(c2ccc(F)cc2)C(C(=O)c2ccc(F)cc2)C1` (configuration not stated), for which the Potency in [1] is 21.1 µM (active); in assay [6] it was 26.6 µM (active). Moreover, the Potency result (in assay [2]; in assay [7]; with Aromatase (Homo sapiens)) was “inactive” in each case. Besides, the result in assay [3] was inactive.

Turning to `ClCC(Cl)(Cl)Cl`, the Potency entry (in [1]; in [8]; in assay [4]; in [5]; in assay [7]; in the assay with Aromatase (Homo sapiens)) was “inactive” each time. Moreover, in assay [3], the result was inactive. Moreover, in assay [9] (at 95 µM (top of the series)), the activation was 9.47% (inactive).

For the compound `CCCSP(=S)(OCC)Oc1ccc(Cl)cc1Cl` (configuration not stated), the Potency result (in [1]; in [2]; in [8]; in [5]; in assay [7]; in the assay with Aromatase (Homo sapiens)) was “inactive” each time. The result in assay [3] was inactive. Further, the Potency in assay [9] was 38.6 µM (active).

Regarding `CNC(=O)N(C)c1nc2ccccc2s1`, the Potency result (in assay [1]; in assay [6]; in assay [2]; in assay [7]; in the assay with Aromatase (Homo sapiens)) was “inactive” in each case.

Turning to `C(CCOCC1CO1)COCC1CO1` (configuration not stated), the Potency entry (in assay [1]; in assay [2]; in assay [4]; in assay [5]; in assay [7]; with Aromatase (Homo sapiens)) was “inactive” each time. In addition, in assay [6], the Potency is 42.6 µM (active). Moreover, the activation in [9] (at 70.3 µM (top of the series)) is 0.112% (inactive).

`COc1ccc2c(c1OC)CN1CCc3cc4c(cc3C1C2)OCO4` (configuration not stated): the Potency result (in [1]; in [2]; in assay [4]; in assay [7]; with Aromatase (Homo sapiens)) was “inactive” each time. The outcome in [3] was inactive. In assay [9] (at 32.5 µM (top of the series)), the activation is -4.85% (inactive).

Turning to `Cc1ccccc1CO[C@@H]1C[C@@]2(C(C)C)CC[C@]1(C)O2`, the Potency entry in assay [1], in assay [2] and in [7] was “inactive” throughout. In addition, the call in assay [3] was inactive.

With `C[C@H]1CCC[C@H](O)CCCCCc2cc(O)cc(O)c2C(=O)O1`, the Potency entry in assay [1] was “inactive and 54.9 µM (active)”; in assay [4], 848 nM [inconclusive] (active) and 175 nM [inconclusive] (active); in the assay with Aromatase (Homo sapiens), 61.6 µM (active). In addition, the Potency result in assay [8] and in [7] was “inactive” throughout. For the same compound, in assay [3], the result was inactive. Besides, the activation in assay [9] (at 70.3 µM (top of the series)) was -0.266% (active); in assay [9] (at 95 µM (top of the series)), -52.7% (active).

For the compound `CCOP(=S)(OCC)SCSP(=S)(OCC)OCC`, the Potency entry in assay [1], in assay [2], in assay [8], in [4], in assay [5] and in assay [7] was “inactive” each time. Further, in the assay with Aromatase (Homo sapiens), the Potency entry was “inactive”. The outcome in [3] was inactive. Further, the Potency in assay [9] was 38.6 µM (active).

As for `CCN(CC)CCOC(=O)C(C)(c1ccccc1)c1ccccc1`, the Potency in assay [1] and in [6] was 26.6 µM (active) each time. In addition, the Potency entry (in [2]; in the assay with Aromatase (Homo sapiens)) was “inactive” each time. Besides, in assay [3], the call was inactive.

As for `CN(C)CCc1ccc(O)cc1`, the Potency entry (in assay [1]; in assay [6]; in assay [2]; in [7]; with Aromatase (Homo sapiens)) was “inactive” throughout. Also, in assay [3], the outcome was inactive.

`CCN(CC)C(=O)[C@@H]1C=C2c3cccc4[nH]cc(c34)C[C@H]2N(C)C1`: the Potency result (in assay [1]; in assay [2]; with Aromatase (Homo sapiens)) was “inactive” in each case. For the same compound, the compound was called inactive in [3]. In addition, the Potency entry was “inactive and 8.49 µM [inconclusive] (active)” in assay [4]; 0.944 µM (active) in assay [9]. The activation in [9] (at 260 µM (top of the series)) was -12% (inactive).

For `COc1cc(OC)nc(Oc2cccc(Oc3nc(OC)cc(OC)n3)c2C(=O)O)n1`, the Potency result (in assay [1]; in [6]; in assay [2]; in assay [7]; with Aromatase (Homo sapiens)) was “inactive” each time. Further, the compound was called inactive in [3].

Regarding `CCOC(=O)/C=C(C)/C=C/C[C@@H](C)CCCC(C)C`, the Potency result (in assay [1]; in assay [6]; in assay [4]; in assay [7]; with Aromatase (Homo sapiens)) was “inactive” throughout. The Potency entry in assay [8] is “inactive and 24.5 µM [inhibitor] (active)”. Also, in [3], the outcome was inactive. The activation in assay [9] (at 70.3 µM (top of the series)) is 19.2% (inactive) and -9.9% (inactive).

Regarding `CNC(=O)O/N=C(\C)SC`, the Potency entry (in assay [1]; in [6]; in assay [2]; in assay [7]; with Aromatase (Homo sapiens)) was “inactive” throughout.

As to `CCCCCCBr`, the Potency result (in [1]; in assay [6]; in [2]; in assay [7]; with Aromatase (Homo sapiens)) was “inactive” each time. Also, the compound was called inactive in [3].

`O=C1CN=C(c2ccccc2)c2cc([N+](=O)[O-])ccc2N1`: the Potency entry (in [1]; in assay [2]; in assay [8]; in assay [4]; in assay [7]; in the assay with Aromatase (Homo sapiens)) was “inactive” each time. Also, the call in assay [3] was inactive. For the same compound, the activation in assay [9] (at 70.3 µM (top of the series)) is -1.51% (inactive).

With `CC(CCc1ccccc1)NC(C)C(O)c1ccc(O)cc1` (configuration not stated), in assay [1], the Potency is 16.8 µM (active). In addition, the Potency entry (in assay [2]; in [8]; in assay [4]; in assay [5]; in assay [7]; in the assay with Aromatase (Homo sapiens)) was “inactive” in each case. In assay [3], the call was inactive. In [9] (at 70.3 µM (top of the series)), the activation is -7.77% (inactive).

Consider `CCNc1nc(NC(C)C)nc(OC)n1`, for which the Potency result (in assay [1]; in assay [6]; in [2]; in assay [7]; in the assay with Aromatase (Homo sapiens)) was “inactive” each time. For the same compound, the outcome in assay [3] was inactive.

With `Nc1ccccc1Cl`, the Potency entry (in [6]; in assay [2]; in assay [8]; in assay [4]; in [7]; with Aromatase (Homo sapiens)) was “inactive” in each case. Moreover, in [3], the compound was classed as inactive. The activation in assay [9] (at 70.3 µM (top of the series)) was -8.6% (inactive).

On to `COC(=O)C(C)Oc1ccc(Oc2ccc(Cl)cc2Cl)cc1` (configuration not stated), for which the Potency result (in assay [6]; in [2]; in assay [7]; with Aromatase (Homo sapiens)) was “inactive” each time. The result in assay [3] was inactive.

`CCCCC(=O)Cl`: the Potency entry in assay [6], in [2] and in assay [7] was “inactive” in each case. Also, the call in [3] was inactive.

For `Cc1cc(C)nc(Nc2ccccc2)n1`, the Potency entry (in assay [6]; in assay [2]; in [8]; in assay [4]; in assay [7]; with Aromatase (Homo sapiens)) was “inactive” in each case. For the same compound, the outcome in [3] was inactive.

For `CC(=O)[C@H]1CC[C@H]2[C@@H]3CC[C@H]4C[C@H](O)CC[C@]4(C)[C@H]3C(=O)C[C@]12C`, the Potency result (in assay [2]; in assay [8]; in assay [4]; in assay [5]; in assay [7]; in the assay with Aromatase (Homo sapiens)) was “inactive” throughout. The call in assay [3] was inactive. Further, in [9] (at 70.3 µM (top of the series)), the activation is 8.45% (inactive).

For the compound `COc1cc(C[C@@H](C)N)c(OC)cc1C`, the Potency in [6] was 65.4 µM (active). Further, the Potency result (in assay [8]; in assay [7]; with Aromatase (Homo sapiens)) was “inactive” each time. Further, the compound was classed as inactive in assay [3].
